This passage reports Potency, viability (% of control) and viability, % of control results from PubChem BioAssay (NCATS).

Assay [1] in a line: Viability qHTS for spleen associated tyrosine kinase inhibitor (SYKi) naive MV4-11 cells (AID 1963823). Also: nearly all actives have a fitted effect of over 40% in size. Put shortly:
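Luminescence from CellTiter-Glo, developed 10 min at room temperature, gave viability of MV4-11 cells never exposed to SYK inhibitor. Cells (500/well) had been incubated with compounds for 72 hr under standard culture conditions.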
On the technique in general: In qHTS, concentration-response curves come from the screen itself.

Assay [2] is described as follows: Viability qHTS for spleen associated tyrosine kinase inhibitor (SYKi) drug resistant MV4-11 cells (AID 1963824). Also: nearly all actives have a fitted effect of over 35% in size. In short, it runs like this: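 SYK-inhibitor-resistant MV4-11 AML cells were seeded at 500 per well onto compound and cultured 72 hours (37 °C, 5% CO2). CellTiter-Glo was then added, and after 10 min at room temperature, luminescence gave viability.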

SMILES strings stand for the structures. “And” between values parts separate entries of the source, which are not always exact repeats. Equal values may be shown once. Inconclusive results are not listed. Unmarked numbers belong to inactive results. The source made the active and inactive calls. Calls follow the shape of the dose curve; as a rule, active = well fitted cell-killing curve with a large enough effect; inconclusive = small, poorly fitted or top-dose-only effect, or effect the other way; inactive = no such curve, though single readings can be large or run the other way.
Potency is read from the fitted curve at half-maximal effect.

Take `CNCc1cc(-c2ccccc2F)n(S(=O)(=O)c2cccnc2)c1`: the Potency result in assay [1] is “inactive”. Besides, the Potency in assay [2] is 13 µM (active).

For the molecule `CC(=O)OC[C@@]12[C@@H](OC(C)=O)C[C@@H](C)[C@](C)([C@@H]3C[C@H]4C=CO[C@H]4O3)[C@H]1CCC[C@]21CO1`, the Potency entry in assay [1] and in assay [2] was “inactive” each time.

With `CC(C)CC(=O)O[C@@H]1OC=C(CO[C@@H]2O[C@H](CO)[C@@H](O)[C@H](O)[C@H]2O)[C@H]2[C@@H]3O[C@H]3[C@@](O)(CO)[C@@H]12`, the Potency entry in assay [1] and in assay [2] was “inactive” in each case.

Turning to `CC1(C)CC[C@]2(C(=O)OC3OC(CO)C(O)C(O)C3O)CC[C@]3(C)C(=CCC4[C@@]5(C)CC[C@H](OC6OC(C(=O)O)C(O)C(OC7OC(CO)C(O)C(O)C7O)C6O)C(C)(C)C5CC[C@]43C)C2C1` (some centres undefined), the viability (% of control) in assay [1] is 77.3% [at 9.25 µM]. In addition, in assay [2], the viability, % of control is 96.9% [at 9.25 µM].

In the case of `COc1ccc(Oc2c(Cl)cnn(-c3cc(C)cc(C)c3)c2=O)cc1`, the Potency in assay [1] is 2310 nM (active); in assay [2] it was 2.06 µM (active).

With `CC/C=C\CC1C(=O)CCC1CC(=O)OC` (centres undefined), the Potency entry in assay [1] and in assay [2] was “inactive” in each case.

Regarding `COc1cc(/C=C/C(=O)O[C@@H]2C[C@@](O)(C(=O)O)C[C@@H](O)[C@@H]2O)ccc1O`, the Potency result in assay [1] and in assay [2] was “inactive” in each case.

Regarding `O=C(Nc1ccc(Cl)cc1F)c1ccccc1O`, the Potency is 9200 nM (active) in assay [1] and 7.31 µM (active) in assay [2].

As to `O=C1c2ccccc2-c2nc3nnnn3nc21` (tested in a mixture with another compound), the Potency in assay [1] was 92 nM (active); in assay [2], 0.103 µM (active).

In the case of `C=CC(C)(O)CC/C=C(\C)C(=O)OC1CC2(C(=O)O)CCC3(C)C(=CCC4C5(C)CCC(OC6OC(COC7OCC(O)C(O)C7O)C(O)C(OC7OCC(O)C(O)C7O)C6OC6OC(CO)C(O)C(O)C6OC6OCC(O)C(O)C6O)C(C)(C)C5CCC43C)C2CC1(C)C` (centres undefined), the viability (% of control) in assay [1] is 73.5% [at 9.25 µM]. In addition, in assay [2], the viability, % of control was 68% [at 9.25 µM].

`COc1cc(NC(=O)c2cc(C3CC3)on2)c(OC)cc1Cl`: the Potency result in assay [1] and in assay [2] was “inactive” throughout.

Take `CC(=O)OC1C(=O)C2(C)C(O)CC3OCC3(OC(C)=O)C2C(OC(=O)c2ccccc2)C2(O)CC(OC(=O)C(O)C(NC(=O)c3ccccc3)c3ccccc3)C(C)=C1C2(C)C` (centres undefined): the values for the Potency in assay [1] and in assay [2] were 5.8 nM (active) and 0.0073 µM (active), respectively.

As to `COC(=O)C12C(=O)C(C)=C(O)C1(C)C(C)=CC1C34CCC(OC3=O)C(C)(C)C4CCC12C` (centres undefined), the Potency result in assay [1] and in assay [2] was “inactive” throughout.

Turning to `Cc1cc(C(=O)N2Cc3cnn(C)c3Nc3ccccc32)ccc1CNC(=O)N1CCC[C@H]1C(=S)N1CCCN(C)CC1`, the Potency entry in assay [1] and in assay [2] was “inactive” each time.

Take `COc1cc(Nc2nc3c(s2)CCCC3c2ccccc2)ccc1-n1cnc(C)c1` (centres undefined): the viability (% of control) in assay [1] was 89.8% [at 9.25 µM]. The viability, % of control in assay [2] is 109% [at 9.25 µM].

For `CC(=O)c1ccc2c(c1)[C@H](NC(=O)c1ccc(F)c(Cl)c1)[C@H](O)C(C)(C)O2`, the Potency result in assay [1] and in assay [2] was “inactive” in each case.

Take `COC(=O)c1c(CC=C(C)C)c(OC2OC(CO)C(O)C(O)C2O)c2ccccc2c1OC1OC(CO)C(O)C(O)C1O` (centres undefined): the Potency result in assay [1] and in assay [2] was “inactive” each time.

In the case of `CC1OC(OC2C(O)C(OC3CCC4(C)C(CCC5(C)C4CC=C4C6CC(C)(COC7OC(CO)C(O)C(O)C7O)CC(O)C6(C)CCC45C)C3(C)C)OC(C(=O)O)C2O)C(O)C(O)C1OC1OCC(O)C(O)C1O` (centres undefined), in assay [1], the viability (% of control) is 54% [at 9.25 µM]. For the same molecule, the viability, % of control in assay [2] is 85% [at 9.25 µM].

Regarding `CCCCCCCCCCCCCCCCC(C(=O)O)C(O)(CC(=O)O)C(=O)O` (centres undefined), the Potency result in assay [1] and in assay [2] was “inactive” in each case.

Turning to `C=C(C(=O)O)C1CC(O)C2(C)CCCC(C)(O)C2C1` (centres undefined), the Potency result in assay [1] and in assay [2] was “inactive” throughout.

As for `CC[C@H](C)[C@@H]([C@@H](CC(=O)N1CCC[C@H]1[C@H](OC)[C@@H](C)C(=O)N[C@@H](Cc1ccccc1)c1nccs1)OC)N(C)C(=O)[C@@H](NC(=O)[C@H](C(C)C)N(C)C)C(C)C`, the Potency result in assay [1] and in assay [2] was “inactive” each time.

Take `C=C(C=O)[C@]1(O)C[C@@]2(C)C(=CC1=O)C=C[C@H](OC(=O)/C=C/C=C/[C@H](C)CC)[C@@H]2C`: the Potency in assay [1] was 1120 nM (active); in assay [2] it was 0.796 µM (active).

`CCC/C=C/C(=O)O[C@H]1CC(C)(C)CC2[C@]13[C@H](O)O[C@@]21CCC2[C@@]4(C)CC[C@H](O[C@@H]5O[C@H](C(=O)O)[C@@H](O)[C@H](O[C@@H]6O[C@H](CO)[C@H](O)[C@H](O)[C@H]6O[C@@H]6O[C@@H](C)[C@H](O)[C@@H](O)[C@H]6O[C@@H]6OC[C@](O)(CO)[C@H]6O)[C@H]5O[C@@H]5O[C@H](CO)[C@H](O)[C@H](O)[C@H]5O)C(C)(C)C4CC[C@@]2(C)[C@]1(C)C[C@H]3OC(C)=O` (some centres undefined): the viability (% of control) in assay [1] was 57.2% [at 9.25 µM]. In assay [2], the viability, % of control was 66.3% [at 9.25 µM].

`O=C(NS(=O)(=O)c1ccc(Br)s1)c1ccc(Cl)cc1Cl`: the figures for the Potency in assay [1] and in assay [2] were 7310 nM (active) and 9.2 µM (active), respectively.

For `COc1ccc(C(=O)OC2C3C=COC(OC4OC(CO)C(O)C(O)C4O)C3C3(CO)OC23)cc1OC` (centres undefined), the Potency entry in assay [1] and in assay [2] was “inactive” throughout.

`O=C(C(c1ccccc1)c1ccccc1)N1CCN(CC(O)COc2cccc3ncccc23)CC1` (centres undefined): the Potency in assay [1] was 20900 nM (active); in assay [2], 10.3 µM (active) and 11.8 µM (active).

As for `C[C@H](O)[C@H](O)/C=C/c1cccc(O)c1CO`, the Potency entry in assay [1] was “inactive”. Besides, the Potency in assay [2] is 0.0092 µM (active).
